# Measured values from PubChem BioAssay (NCATS).
# “And” between values parts separate entries of the source, which are not always exact repeats. Equal entries are not always repeated. Inconclusive results are not listed. The source holds several records for some structures; these can differ, active in one and inactive in another. The source made the active and inactive calls. The call rests on the fitted dose curve; in most records, active means well fitted curve in the direction sought with a large enough effect; inconclusive means small, poorly fitted or top-dose-only effect, or another doubt; inactive means no such curve, though single readings can be large; an effect the other way counts as inactive or inconclusive.
# Assay: P-glycoprotein substrates identified in KB-3-1 adenocarcinoma cell line, qHTS therapeutic library screen (AID 1346986); further: nearly all actives have a fitted effect of over 60% in size;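 further: potency is for cytotoxicity meaning loss of cell viability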
# Settings: KB-3-1 parental cells viability, CellTiter-Glo, 72 h; series mostly up to 44.5 µM; activity change, negative = cytotoxicity: at the top concentration
# In short: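 Viability read by CellTiter-Glo after 72 h compound exposure in dose-response of KB-3-1 and KB-8-5-11 (P-gp-high) cells. Hits needed AC50 < 10 uM, >50% maximum response and curve class -1.1 to -2.4. Cherry-picks retested ± tariquidar, including pcDNA/MDR-19 HEK-293 pair.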
# On the % scale 0 is the no-effect control and ±100 the full control effect; potency means the concentration at half of the fitted maximal effect.
Compound,outcome,Potency,"activity change, negative = cytotoxicity"
CC(=O)C1=C(O)C=C2Oc3c(C(C)=O)c(O)c(C)c(O)c3C2(C)C1=O (stereo not drawn),inactive,–,–
CCCCCCCCCCCCCCCC(=O)OC[C@@H](NC(=O)C(Cl)Cl)[C@H](O)c1ccc([N+](=O)[O-])cc1,inactive,–,–
O=C(O)C=Cc1ccc(Cn2ccnc2)cc1,inactive,–,–
O=C(O)c1ccc(Nc2ncc3c(n2)-c2ccc(Cl)cc2C(c2c(F)cccc2F)=NC3)cc1,–,0.82 µM (active),–
CC(=O)O[C@]1(C(C)=O)CC[C@H]2[C@@H]3C=C(C)C4=CC(=O)CC[C@]4(C)[C@@H]3CC[C@@]21C,inactive,–,–
CC1(C)[C@H](O[C@H]2O[C@H](C(=O)O)[C@@H](O)[C@H](O)[C@H]2O[C@@H]2O[C@H](C(=O)O)[C@@H](O)[C@H](O)[C@H]2O)CC[C@@]2(C)[C@H]1CC[C@]1(C)[C@H]2C(=O)C=C2[C@H]3C[C@@](C)(C(=O)O)CC[C@]3(C)CC[C@]21C,inactive,–,–
CCCNS(=O)(=O)Nc1ncnc(OCCOc2ncc(Br)cn2)c1-c1ccc(Br)cc1,inactive,–,–
CS(=O)(=O)N1CCc2c(-c3cnc(N)nc3)nc(N3CCOCC3)nc21,–,0.82 µM (active),–
CC(C)(C)c1nc2c3cc[nH]c(=O)c3c3cc(F)ccc3c2[nH]1,–,7.31 µM (active),–
C=Cc1c(C)c2cc3nc(cc4[nH]c(cc5nc(cc1[nH]2)C(C)=C5CCC(=O)O)c(CCC(=O)OC)c4C)[C@@]1(C)C3=CC=C(C(=O)OC)[C@H]1C(=O)OC,inactive,–,–
CCc1ccc(C(=O)Nc2cc(CN3CCN(C)CC3)cc(C(F)(F)F)c2)cc1C#Cc1cnc2ccnn2c1,–,4.11 µM (active),–
CCNC(=O)Nc1ccc(-c2nc3c(c(N4CCOC[C@H]4C)n2)CCN(C2COC2)C3)cc1,–,0.58 µM (active),–
COC(=O)[C@@H]1CC2=CC(=O)CC[C@]2(C)[C@@]23O[C@@H]2C[C@@]2(C)[C@H](CC[C@@]24CCC(=O)O4)[C@@H]13,inactive,–,–
COc1ccc2cc([S+]([O-])Cc3ncc(C)c(OC)c3C)nc2c1,inactive,–,–
C[N+]1(C)[C@@H]2C[C@@H](OC(=O)C(O)(c3cccs3)c3cccs3)C[C@H]1[C@@H]1O[C@@H]12,inactive,–,–
CC(=O)O[C@H]1C[C@@H]2CC[C@H]3[C@H]4C[C@H]([N+]5(C)CCCCC5)[C@@H](OC(C)=O)[C@@]4(C)CC[C@@H]3[C@@]2(C)C[C@H]1[N+]1(C)CCCCC1,inactive,–,–
CCN1CCN(C(=O)N[C@H](C(=O)N[C@@H]2C(=O)N3C(C(=O)O)=C(CSc4nnnn4C)CS[C@@H]23)c2ccc(O)cc2)C(=O)C1=O,inactive [at 9.29 µM],–,–
COc1cc2ncnc(Nc3cccc(Br)c3)c2cc1OC,–,inactive and 18.4 µM (active),–
CCOC(=O)N1CCN([N+]([O-])=NOc2ccc([N+](=O)[O-])cc2[N+](=O)[O-])CC1,inactive,–,–
COc1cc(C)c(Sc2cnc(NC(=O)c3ccc(CNC(C)C(C)(C)C)cc3)s2)cc1C(=O)N1CCN(C(C)=O)CC1 (stereo not drawn),–,–,-0.152% (inactive)
CNC(=O)Nc1ccc(-c2nc(N3CC4CCC(C3)O4)c3cnn(C4CCC5(CC4)OCCO5)c3n2)cc1,–,0.0411 µM (active),–
COc1cc(C)c(C=CC(C)=CC=CC(C)=CC(=O)O)c(C)c1C,inactive,–,–
NC1=N[C@H]2[C@H](CS[C@H]2CCCCC(=O)O)N1,inactive [at 17.4 µM],–,–

# Assay: P-glycoprotein substrates identified in KB-8-5-11 adenocarcinoma cell line, qHTS therapeutic library screen (AID 1346987); further: nearly all actives have a fitted effect of over 65% in size
# Settings: KB-8-5-11 (P-gp overexpressing) viability, CellTiter-Glo, 72 h; series mostly up to 44.5 µM; activity change, negative = cytotoxicity: at the top concentration
# In short: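 Compounds are pinned in dose-response onto KB-8-5-11 cells (500 cells/well, colchicine-free medium) and left 72 h at 37 degree C. CellTiter-Glo luminescence then yields AC50 values.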
Compound,"activity change, negative = cytotoxicity",outcome,Potency
CC(=O)C1=C(O)C=C2Oc3c(C(C)=O)c(O)c(C)c(O)c3C2(C)C1=O (stereo not drawn),3.99% (inactive),–,–
CCCCCCCCCCCCCCCC(=O)OC[C@@H](NC(=O)C(Cl)Cl)[C@H](O)c1ccc([N+](=O)[O-])cc1,5.17% (inactive),–,–
CCCNC(=O)[C@H]1O[C@H]1C(=O)N[C@H](C(=O)N1CCC[C@@H]1C(=O)OC)C(C)CC (stereo partly drawn),-11.8% (inactive),–,–
O=C(O)C=Cc1ccc(Cn2ccnc2)cc1,–,inactive,–
CN1CCCN(C(=O)c2cccc(-c3ccc(C=C4C(=O)Nc5ccc(Cl)cc54)o3)c2)CC1,–,–,16.6 µM (active)
N#Cc1ccc(COC[C@H]2O[C@@H](n3c(NCc4ccc(Cl)c(Cl)c4)nc4c(N)ncnc43)[C@@H](O)[C@@H]2O)cc1,-6.83% (inactive),–,–
N#CC(=Cc1ccc(O)c(O)c1)C(=O)NCc1ccccc1,-23.2% (inactive),–,–
O=c1[nH]c(=O)n([C@H]2C[C@@H](O)[C@@H](CO)O2)cc1C=CBr,–,inactive,–
COC1=C2C[C@@H](C)C[C@H](OC)[C@@H](O)[C@@H](C)C=C(C)[C@H](OC(N)=O)[C@@H](OC)C=CC=C(C)C(=O)NC(=CC1=O)C2=O,–,–,13.2 µM (active)
CC(=O)O[C@]1(C(C)=O)CC[C@H]2[C@@H]3C=C(C)C4=CC(=O)CC[C@]4(C)[C@@H]3CC[C@@]21C,–,inactive,–
CC1(C)[C@H](O[C@H]2O[C@H](C(=O)O)[C@@H](O)[C@H](O)[C@H]2O[C@@H]2O[C@H](C(=O)O)[C@@H](O)[C@H](O)[C@H]2O)CC[C@@]2(C)[C@H]1CC[C@]1(C)[C@H]2C(=O)C=C2[C@H]3C[C@@](C)(C(=O)O)CC[C@]3(C)CC[C@]21C,9.32% (inactive),–,–
CCCNS(=O)(=O)Nc1ncnc(OCCOc2ncc(Br)cn2)c1-c1ccc(Br)cc1,-19.6% (inactive),–,–
CS(=O)(=O)N1CCc2c(-c3cnc(N)nc3)nc(N3CCOCC3)nc21,–,–,1.3 µM (active)
FC(F)c1nc2ccccc2n1-c1nc(N2CCOCC2)nc(N2CCOCC2)n1,–,–,1.16 µM (active)
CC(C)(C)c1nc2c3cc[nH]c(=O)c3c3cc(F)ccc3c2[nH]1,–,–,5.17 µM (active)
C=Cc1c(C)c2cc3nc(cc4[nH]c(cc5nc(cc1[nH]2)C(C)=C5CCC(=O)O)c(CCC(=O)OC)c4C)[C@@]1(C)C3=CC=C(C(=O)OC)[C@H]1C(=O)OC,–,inactive,–
CCc1ccc(C(=O)Nc2cc(CN3CCN(C)CC3)cc(C(F)(F)F)c2)cc1C#Cc1cnc2ccnn2c1,–,–,8.33 µM (active) and 3.66 µM (active)
CCNC(=O)Nc1ccc(-c2nc3c(c(N4CCOC[C@H]4C)n2)CCN(C2COC2)C3)cc1,–,–,1.84 µM (active)

Compound,"activity change, negative = cytotoxicity",outcome,Potency
COC(=O)[C@@H]1CC2=CC(=O)CC[C@]2(C)[C@@]23O[C@@H]2C[C@@]2(C)[C@H](CC[C@@]24CCC(=O)O4)[C@@H]13,0.499% (inactive),–,–
COc1ccc2cc([S+]([O-])Cc3ncc(C)c(OC)c3C)nc2c1,-12.8% (inactive),–,–
C[N+]1(C)[C@@H]2C[C@@H](OC(=O)C(O)(c3cccs3)c3cccs3)C[C@H]1[C@@H]1O[C@@H]12,6.73% (inactive),–,–
CC(=O)O[C@H]1C[C@@H]2CC[C@H]3[C@H]4C[C@H]([N+]5(C)CCCCC5)[C@@H](OC(C)=O)[C@@]4(C)CC[C@@H]3[C@@]2(C)C[C@H]1[N+]1(C)CCCCC1,6.79% (inactive),–,–
c1cc(N[C@@H]2CCNC2)nc(-c2cnc3ccc(-c4cn[nH]c4)cn23)c1,–,inactive,–
CN[C@H](CC(C)C)C(=O)N[C@H]1C(=O)N[C@@H](CC(N)=O)C(=O)N[C@@H]2C(=O)N[C@H]3C(=O)N[C@H](C(=O)N[C@H](C(=O)O)c4cc(O)cc(O)c4-c4cc3ccc4O)[C@H](O)c3ccc(c(Cl)c3)Oc3cc2cc(c3O[C@@H]2O[C@H](CO)[C@@H](O)[C@H](O)[C@@H]2O[C@H]2C[C@](C)(N)[C@H](O)[C@H](C)O2)Oc2ccc(cc2Cl)[C@H]1O,–,inactive,–
CCN1CCN(C(=O)N[C@H](C(=O)N[C@@H]2C(=O)N3C(C(=O)O)=C(CSc4nnnn4C)CS[C@@H]23)c2ccc(O)cc2)C(=O)C1=O,–,inactive [at 9.29 µM],–
Cc1cnn(C)c1C(=O)Nc1cc(Nc2ccc3c(C=Cc4ccccn4)n[nH]c3c2)ccc1F,–,–,5.26 µM (active)
COc1cc2ncnc(Nc3cccc(Br)c3)c2cc1OC,-19.2% (inactive),–,–
CCOC(=O)N1CCN([N+]([O-])=NOc2ccc([N+](=O)[O-])cc2[N+](=O)[O-])CC1,8.04% (inactive),–,–
COc1cc(C)c(Sc2cnc(NC(=O)c3ccc(CNC(C)C(C)(C)C)cc3)s2)cc1C(=O)N1CCN(C(C)=O)CC1 (stereo not drawn),–,inactive,–
CNC(=O)Nc1ccc(-c2nc(N3CC4CCC(C3)O4)c3cnn(C4CCC5(CC4)OCCO5)c3n2)cc1,–,–,14.8 nM (active) and 184 nM (active)
COc1cc(C)c(C=CC(C)=CC=CC(C)=CC(=O)O)c(C)c1C,–,inactive,–
C=CC(=O)Nc1cc(NC(=O)c2ccc(C)c(NC(=O)c3ccno3)c2)cc(C(F)(F)F)c1,0.864% (inactive),–,–
Oc1ccc([C@@H]2Oc3ccc(O)cc3[C@@H]3CCC[C@@H]32)cc1,–,–,5.9 µM (active) and 5.8 µM (active)
Nc1ncn([C@@H]2O[C@H](CO)[C@@H](O)[C@@H]2O)c(=O)n1,–,–,11.8 µM (active)
NC1=N[C@H]2[C@H](CS[C@H]2CCCCC(=O)O)N1,5.44% [at 17.3 µM] (inactive),–,–
